Screening data: PubChem BioAssay, National Center for Advancing Translational Sciences (NCATS)
Pf Dd2 growth: qHTS Primary assay for Inhibitors of Plasmodium falciparum Dd2 growth in vitro; P. falciparum Dd2 growth, SYBR Green, 72 h; Potency, µM (series often up to 28.9 µM), actives largely listed as inhibitors; actives 4.3% (n = 120,000); active = well fitted inhibition curve with a large enough effect; also: nearly all actives have a fitted effect of over 65% in size
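Readout: SYBR Green fluorescence, 485 nm excitation, 535 nm emission, after ~16 h lysis at 37C. Before that, Dd2-infected red cells (2.5% hematocrit) grew 72 h with compound, 29 uM top final concentration.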
Hits are given with their value; - = inactive; [ ] = another dose, or the depositor's remark. Shown is part of a subset that was picked to be rich in hits.

SMILES	Pf Dd2 growth
COc1cc(OC)c(OC)cc1CN1CCc2nc(Nc3ccc4c(c3)OCCO4)ncc2C1	10µM
CCOc1cccc(CN(C)C2CCc3nn(CC4CC4)c(=O)n3CC2)c1 (centres undefined)	-
Cc1ccc(C)c(N2CCN(C(=O)c3cc4n(n3)CC(c3ccc(Cl)cc3)OC4)CC2)c1 (centres undefined)	-
OCCOCCn1cnc(-c2ccccc2)c1-c1ccccc1Cn1cccn1	-
CC1(C(=O)NC2CCCCC2)Cc2ccccc2C(=O)N1Cc1ccc(F)cc1 (centres undefined)	-
Cc1ncccc1C(=O)N1CCC(c2noc(-c3ccccn3)n2)C1 (centres undefined)	-[5.79 µM]
CN1CCN(c2nc3c(S(=O)(=O)c4ccc(Cl)cc4)nnn3c3ccsc23)CC1	10µM
COc1ccc(-c2ccc(CN)cc2)cc1	-
Cc1ncc(CN2CCC3(CC2)CCN(Cc2ccoc2)CC3CO)n1C (centres undefined)	-
COc1ccc(C(=O)N2C[C@@H](Oc3cccnc3)C[C@H]2C(N)=O)c(OC)n1	-
CC(=O)N1Cc2ccccc2CC2(CCCN2CC2CCOCC2)C1 (centres undefined)	-
COc1cccc(C(=O)N2CCC[C@H]2c2nc(-c3ccccc3)no2)c1	-
OCc1cc(CC2(NC3CCC(CO)CC3)COC2)no1 (centres undefined)	-
Cc1nccn1CC(=O)N1CCCC(c2ccc(C(=O)O)cc2)C1 (centres undefined)	-
O=C1NC(=NC2CCCC2)C2(CCN(Cc3ccccc3)C2)N1c1cccnc1 (centres undefined)	-
CCOC(=O)c1ccc(NC(=O)CCc2c(C)nc3cc(-c4ccc(OC)cc4OC)nn3c2C)cc1	5µM
Cc1ccc(S(=O)(=O)c2nnn3c2nc(N2CCC(C)CC2)c2cc(Cl)ccc23)cc1C	11µM
COc1ccc(CNC(=O)C2CN(S(=O)(=O)C3CC3)CC23CCCCC3)c(OC)c1 (centres undefined)	-
CN(Cc1ccccc1)Cc1cc(C[C@@H]2CC[C@H](O)[C@@H](CNCc3ccccc3)O2)no1	1.78µM
Cc1ccc(C)c(C(=O)N2CCC(c3n[nH]c(=O)n3-c3ccccc3)CC2)c1	-
O=C(CN1CC2CC(C1)[C@H]1CCCC(=O)N1C2)N1CCCCCC1 (some centres undefined)	-
COc1ccccc1N1CCN(c2ncc3c(n2)CCN(Cc2ccc(C)s2)C3)CC1	-
CS(=O)(=O)N1CCCN(C(=O)NCc2ccccc2)CCNC(=O)CC1c1ccccc1 (centres undefined)	-
OC1(c2csc(CN3CCN(c4ccccn4)CC3)n2)CCNCC1	-
CCN1CCN(c2ccc(-c3nc(CCCc4ccccc4)no3)cn2)CC1	10µM
SMILES	Pf Dd2 growth
CCc1ccc(NC(=O)Cn2nnc(C(=O)NCc3ccc(C)cc3)c2N)cc1	-
CC1CCN(c2nc3c(S(=O)(=O)c4ccccc4)nnn3c3ccsc23)CC1	-
COc1ccccc1-c1cn2c(n1)CO[C@@H](CNCc1ccc(F)cc1)C2	-
O=c1c2c(CO)c(-c3ccccc3)nn2ccn1Cc1ccccc1	-
CCc1cccc(NC(=O)CCS(=O)(=O)c2cc(Br)cc3c2N(C(C)=O)CC3)c1	-
COc1ccc(CC(=O)N2CC[C@@H](CC(=O)O)[C@@H](CC3=NCCc4cc(OC)c(OC)cc43)C2)cc1	-
CC(C)NC[C@H]1O[C@H](Cc2cc(CN(C)Cc3ccccc3)on2)CC[C@@H]1O	11.2µM
COCC1CN(Cc2cccc(OC(F)(F)F)c2)CC12CCNCC2 (centres undefined)	1.3µM
c1ccc(C(CCNc2ncncn2)c2ccco2)cc1 (centres undefined)	-
CC1=C[C@@H](CN2CCN(c3ncccn3)CC2)[C@H](C(C)C)C[C@H]1Cc1nnc(COc2ccc(F)cc2)o1	0.89µM
O=C(c1ccccc1F)N1CCc2nc(C3CC3)nc(-c3ccc(Cl)cc3)c2C1	-
Cc1cc(C)c(/C=C/c2onc(C)c2S(=O)(=O)N2CCC(C(=O)NCc3ccco3)CC2)c(C)c1	11.2µM
COc1ccc(C(=O)N2CCCCCCNC(=O)[C@@H]3CCCC[C@@H]32)cc1F	-
Cc1ccccc1Oc1c(CCC(=O)N2CCSCC2)c(C)nn1-c1ccc(F)cc1	-
O=C(CO)N1CCCC(N2CCN(c3cccc(C(F)(F)F)c3)CC2)C1 (centres undefined)	-
O=C(C[C@@H]1CCNC[C@@H]1Cc1cc(CN2CCOCC2)on1)N1CCN(c2ccccc2)CC1	-
c1ccc(C2CCCN(CCn3ccnc3-c3cc4n(n3)CCNC4)C2)cc1 (centres undefined)	-
CCC(=O)N1Cc2ccccc2CC2(CCN(CCc3ccc(C)cc3)CC2)C1	8.9µM
O=C1c2c(nc(COc3ccc(F)cc3)n2Cc2ccccc2)NCCN1Cc1ccccc1	-
COc1cccc(-c2nc(N3CCCCC3)ncc2C(=O)O)c1	-
COC(=O)c1ccc2nc(CO[C@H]3CN(C4CCOCC4)C[C@H]3F)[nH]c2c1	-
CN(C)c1ccc2ncc(Nc3cccc(C(F)(F)F)c3)n2n1	-
COc1ccc(Cl)cc1NC(=O)N(C)CC1CCOCC1	-
CC(=O)c1ccc(N2CCN(C(=O)CCCCn3c(=O)[nH]c4ccccc4c3=O)CC2)cc1	5.6µM
CCc1n[nH]c(CC2CCN(C(=O)Cc3cccc(F)c3)CC2)n1	-
SMILES	Pf Dd2 growth
Cc1ccc(CC(=O)N(Cc2nc(-c3ccc(C)cc3)no2)C(C)C)cc1	-
COC[C@@H]1CN(S(=O)(=O)c2ccc(C)cc2)C[C@H]1c1ccncc1	-
O=C(Cn1ncc2ccccc2c1=O)NC1CCCc2c1[nH]c1ccccc21 (centres undefined)	-
COc1cc(-c2nc(-c3cccc(Cl)c3)c(-c3ccccc3)[nH]2)cc(OC)c1OC	10µM
Cc1ccc(S(=O)(=O)N2C[C@@H](F)C[C@H]2C(=O)N2CCc3ccccc3C2)cc1Cl	-
COc1cccc(N2CC(C(=O)NCc3ccc(C(F)(F)F)cc3)NC2=O)c1 (centres undefined)	-
O=C(c1cc(F)ccc1Cl)N1C[C@@H](CO)[C@H](c2ccccn2)C1	-
O=C(Nc1cccc(-c2nc3cc(Cl)ccc3o2)c1)c1cc([N+](=O)[O-])ccc1N1CCOCC1	-
COc1cccc(NC(=O)N2CC[C@@H](CC(=O)O)[C@@H](CC3=NCCc4ccc(C(C)(C)C)cc43)C2)c1	-
CCc1ccccc1NC(=O)CCn1ccn2nc3c(c2c1=O)CCCC3	-
COc1ccc(CCN2C(=O)O[C@@H]3CN(C(=O)CN)C[C@@H]32)cc1	-
CC1=C[C@@H](CNC(=O)COc2ccccc2)[C@H](C(C)C)C[C@H]1CC(=O)NCCN(C)C	-
COc1cccc(/C=C/c2onc(C)c2S(=O)(=O)N2CCC(C(=O)N3CCC(C)CC3)CC2)c1	-
Cc1oc2c(c1C(=O)NC1CCOC3(CCOCC3)C1)C(=O)CCC2 (centres undefined)	-
COc1ccc(CCNC(=O)CCn2c(=O)c3ccccc3n(CC(=O)Nc3cc(Cl)ccc3C)c2=O)cc1OC	-
COc1cccc(NC(=O)COc2ccc(-c3nnc4n3CCCC4)cc2)c1	2.82µM
Cc1ccc(Cn2c(SCc3ccc(C(=O)NC4CCCC4)cc3)nc3ccncc32)cc1	11µM
COCC1CN(C(C)=O)CC12CCN(Cc1cccc(C(F)(F)F)c1)CC2 (centres undefined)	-
COc1ccc(C)cc1NC(=O)C[C@H]1NC(=O)c2ccccc2NC1=O	-
C=CCNC(=O)c1coc(COc2ccc3ccc(OC)cc3c2)n1	-
CCc1ccc(Cn2nnc3c(=O)[nH]c(C4CCCN(C(=O)c5cccc(Cl)c5)C4)nc32)cc1 (centres undefined)	-
CCOCc1nc(C2CCCN(C(=O)c3ccc(OC)cc3)C2)no1 (centres undefined)	-
Cc1cnc(CCNC(=O)C2(c3ccccc3)CC2)n1C1CCCCCC1	2.2µM
N[C@H]1c2ccccc2C[C@@H]1NC(=O)COc1ccc(Cl)cc1Cl	-
COc1ccc(-n2nc(C3CCCN(C(=O)Cc4cccc(Cl)c4)C3)[nH]c2=O)cc1 (centres undefined)	-
